# A number with no mark means an inactive call. Records with an inconclusive call do not appear. Entries that show only a call come without a potency. The source made the active and inactive calls. Calls follow the shape of the dose curve; as a rule, active = well fitted curve in the direction sought with a large enough effect in the repeat runs; inconclusive = weak or mixed curves; inactive = no such curve, though single readings can be large; an effect the other way counts as inactive or inconclusive.
# Key:
# [1] = A CellTox Green Cytotoxicity Assay to monitor cytotoxicity in HEK293 cells - 32 hour (AID 1224881); also: nearly all actives have a fitted effect of over 40% in size; also: potency is read from the fitted curve at half-maximal effect
# How it was run: (§1)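 Fluorescence from a DNA-binding dye excluded by viable cells was measured repeatedly in the same HEK293 wells (600 cells/well) during continuous compound exposure at 37 C. Each assay gives one read point: 0, 8, 16, 24, 32 or 40 h.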
# [2] = A CellTox Green Cytotoxicity Assay to monitor cytotoxicity in HepG2 cells - 0 hour (AID 1224882); also: nearly all actives have a fitted effect of over 35% in size
# How it was run: (§2)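 Real-time cytotoxicity: fluorescence of a cell-impermeant cyanine dye binding DNA of dead HepG2 cells, measured repeatedly (0–40 h) during compound exposure at 37 C. Cells seeded 600/well with reagent, dosed after 5 h.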
# [3] = A CellTox Green Cytotoxicity Assay to monitor cytotoxicity in HepG2 cells - 32 hour (AID 1224883); also: nearly all actives have a fitted effect of over 50% in size; also: potency is read from the fitted curve at half-maximal effect
# How it was run: as §2
# [4] = A CellTox Green Cytotoxicity Assay to monitor cytotoxicity in HEK293 cells - 8 hour (AID 1224884); also: nearly all actives have a fitted effect of over 35% in size
# How it was run: as §1
# [5] = qHTS RealTime-Glo MT Cell Viability Assay in HepG2 cells - 16 hour (AID 1224885); also: nearly all actives have a fitted effect of over 50% in size
# How it was run: (§3)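 Cells + NanoLuc/prosubstrate dispensed (600 cells/well) → 5 h at 37 C/5% CO2 → compounds in DMSO transferred → 40 h incubation at 37 C, luminescence read at 0, 8, 16, 24, 32, 40 h.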
# [6] = qHTS RealTime-Glo MT Cell Viability Assay in HEK293 cells - 24 hour (AID 1224886); also: nearly all actives have a fitted effect of over 50% in size; also: potency is read from the fitted curve at half-maximal effect; as to activity change, negative = cytotoxicity: top concentration of the series differs between compounds
# How it was run: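 Tox21 10K qHTS, HEK293, 600 cells/well, RealTime-Glo reagent co-dispensed with cells; 5 h preincubation, compound by pintool, 37 C, luminescence at 0–40 h.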
# [7] = qHTS RealTime-Glo MT Cell Viability Assay in HEK293 cells - 8 hour (AID 1224887); also: nearly all actives have a fitted effect of over 50% in size; also: potency is read from the fitted curve at half-maximal effect; as to activity change, negative = cytotoxicity: top concentration of the series differs between compounds
# How it was run: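 Luminescence, which tracks viable cell number through reduction of the prosubstrate to a NanoLuc substrate, was read over continuous 37 C culture. Cells (600/well) were premixed with reagent and rested 5 h before 23 nL of compound in DMSO was pinned.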
# [8] = A CellTox Green Cytotoxicity Assay to monitor cytotoxicity in HEK293 cells - 16 hour (AID 1224888); also: nearly all actives have a fitted effect of over 35% in size
# How it was run: as §1
# [9] = qHTS RealTime-Glo MT Cell Viability Assay in HepG2 cells - 0 hour (AID 1224889); also: nearly all actives have a fitted effect of over 50% in size; also: potency is read from the fitted curve at half-maximal effect
# How it was run: as §3
# [10] = A CellTox Green Cytotoxicity Assay to monitor cytotoxicity in HepG2 cells - 8 hour (AID 1224890); also: nearly all actives have a fitted effect of over 45% in size; also: potency is read from the fitted curve at half-maximal effect
# How it was run: as §2
structure (smiles),measurement,setting,value
C=CC(=C)CCCC(C)(C)OC(C)=O,Potency,[1],inactive
same,Potency,[2],inactive
same,Potency,[3],inactive
same,Potency,[4],inactive
same,Potency,[5],inactive
same,Potency,[6],inactive
same,Potency,[7],inactive
same,Potency,[8],inactive
same,Potency,[9],inactive
same,Potency,[10],inactive
COC(=O)[C@@H]1CC2=CC(=O)CC[C@]2(C)[C@@]23O[C@@H]2C[C@@]2(C)[C@@H](CC[C@@]24CCC(=O)O4)[C@H]13,Potency,[1],inactive
same,Potency,[2],inactive
same,Potency,[3],inactive
same,Potency,[4],inactive
same,Potency,[5],inactive
same,Potency,[6],inactive
same,Potency,[7],inactive
same,Potency,[8],inactive
same,Potency,[9],inactive
same,Potency,[10],inactive
CN1CCN(c2c(F)cc3c(=O)c(C(=O)O)cn4c3c2OCN4C)CC1,cytotoxicity increase,[1],-5.3% [at 15.8 µM]
same,cytotoxicity,[2],-9.31% [at 15.8 µM]
same,cytotoxicity increase,[3],-4.96% [at 15.8 µM]
same,cytotoxicity increase,[4],-22% [at 15.8 µM]
same,"activity change, negative = cytotoxic",[5],4.97% [at 15.8 µM]
same,"activity change, negative = cytotoxicity",[6],0.438% [at 15.8 µM]
same,"activity change, negative = cytotoxicity",[7],1.15% [at 15.8 µM]
same,activity change,[8],"-3.76% [at 15.8 µM, active compounds read high]"
same,"activity change, negative = cytotoxicity",[9],2.43% [at 15.8 µM]
same,cytotoxicity increase,[10],-3.25% [at 15.8 µM]
Cc1cc(O)c(C(C)C)cc1Cl,Potency,[1],38.9 µM (active)
same,Potency,[2],inactive
same,Potency,[3],34.7 µM (active)
same,Potency,[4],inactive
same,Potency,[5],inactive
same,Potency,[6],inactive
same,Potency,[7],inactive
same,Potency,[8],inactive
same,Potency,[9],inactive
same,Potency,[10],43.6 µM (active)
Cc1ccc(Nc2nccc(N(C)c3ccc4c(C)n(C)nc4c3)n2)cc1S(N)(=O)=O,Potency,[1],inactive
same,Potency,[2],inactive
same,Potency,[3],inactive
same,Potency,[4],inactive
same,Potency,[5],inactive
same,Potency,[6],1.51 µM (active)
same,Potency,[7],2.13 µM (active)
same,Potency,[8],inactive
same,Potency,[9],inactive
same,Potency,[10],inactive
COC(=O)CC(=O)C(C)(C)C,Potency,[1],inactive
same,Potency,[2],inactive
same,Potency,[3],inactive
same,Potency,[4],inactive
same,Potency,[5],inactive
same,Potency,[6],inactive
same,Potency,[7],inactive
same,Potency,[8],inactive
same,Potency,[9],inactive
same,Potency,[10],inactive
O=C(CCCN1CCC(O)(c2ccc(Br)cc2)CC1)c1ccc(F)cc1,Potency,[1],inactive
same,Potency,[2],inactive
same,Potency,[3],26.8 µM (active)
same,Potency,[4],inactive
same,Potency,[5],inactive
same,Potency,[6],10.7 µM (active)
same,Potency,[7],8.49 µM (active)
same,Potency,[8],inactive
same,Potency,[9],inactive
same,Potency,[10],inactive
CCn1nc(C)c2c1C(=O)NCC(c1ccc(O)cc1)=N2,Potency,[1],inactive
same,Potency,[2],inactive
same,Potency,[3],inactive
same,Potency,[4],inactive
same,Potency,[5],inactive
same,Potency,[6],inactive
same,Potency,[7],inactive
same,Potency,[8],inactive
same,Potency,[9],inactive
same,Potency,[10],inactive
C=CC(=O)NCOCC(C)C,Potency,[1],inactive
same,Potency,[2],inactive
same,Potency,[3],inactive
same,Potency,[4],inactive
same,Potency,[5],inactive
same,Potency,[6],inactive
same,Potency,[7],inactive
same,Potency,[8],inactive
same,Potency,[9],inactive
same,Potency,[10],inactive
CCC(C)=O,Potency,[1],inactive
same,Potency,[2],inactive
same,Potency,[3],inactive
same,Potency,[4],inactive
same,Potency,[5],inactive
same,Potency,[6],inactive
same,Potency,[7],inactive
same,Potency,[8],inactive
same,Potency,[9],inactive
same,Potency,[10],inactive
CCCCCCCCSCCO,Potency,[1],inactive
same,Potency,[2],inactive
same,Potency,[3],43.6 µM (active)
same,Potency,[4],inactive
same,Potency,[5],inactive
same,Potency,[6],inactive
same,Potency,[7],inactive
same,Potency,[8],inactive
same,Potency,[9],inactive
same,Potency,[10],inactive
CCC1(C)CC(=O)NC1=O (stereo not drawn),Potency,[1],inactive
same,Potency,[2],inactive
same,Potency,[3],inactive
same,Potency,[4],inactive
same,Potency,[5],inactive
same,Potency,[6],inactive
same,Potency,[8],inactive
same,Potency,[9],inactive
same,Potency,[10],inactive
OCCSc1ccccc1,Potency,[1],inactive
same,Potency,[2],inactive
same,Potency,[3],inactive
same,Potency,[4],inactive
same,Potency,[5],inactive
same,Potency,[7],inactive
same,Potency,[8],inactive
same,Potency,[9],inactive
same,Potency,[10],inactive
Cc1ccc(S(=O)(=O)NC2CCCCC2)cc1,Potency,[1],inactive
same,Potency,[2],inactive
same,Potency,[3],inactive
same,Potency,[4],inactive
same,Potency,[5],inactive
same,Potency,[7],inactive
same,Potency,[8],inactive
same,Potency,[9],inactive
same,Potency,[10],inactive
CC(=O)[C@H]1CC[C@H]2[C@@H]3C[C@H](C)C4=CC(=O)CC[C@]4(C)[C@H]3[C@@H](O)C[C@]12C,Potency,[1],inactive
same,Potency,[2],inactive
same,Potency,[3],inactive
same,Potency,[4],inactive
same,Potency,[5],inactive
same,Potency,[7],inactive
same,Potency,[8],inactive
same,Potency,[9],0.379 µM (active)
same,Potency,[10],inactive
CCCCCCCCCOC(C)=O,Potency,[1],inactive
same,Potency,[2],inactive
same,Potency,[3],inactive
same,Potency,[4],inactive
same,Potency,[5],inactive
same,Potency,[6],inactive
same,Potency,[8],inactive
same,Potency,[9],inactive
same,Potency,[10],inactive
CCCCC(=O)O[C@]1(C(=O)CO)CC[C@H]2[C@@H]3CCC4=CC(=O)CC[C@]4(C)[C@H]3[C@@H](O)C[C@@]21C,Potency,[1],inactive
same,Potency,[2],inactive
same,Potency,[3],inactive
same,Potency,[4],inactive
same,Potency,[5],inactive
same,Potency,[6],inactive
same,Potency,[8],inactive
same,Potency,[9],9.52 µM (active)
same,Potency,[10],inactive
C1COCO1,Potency,[1],inactive
same,Potency,[2],inactive
same,Potency,[3],inactive
same,Potency,[4],inactive
same,Potency,[5],inactive
same,Potency,[7],inactive
same,Potency,[8],inactive
same,Potency,[9],inactive
same,Potency,[10],inactive
CC(=O)CC(c1ccc([N+](=O)[O-])cc1)c1c(O)c2ccccc2oc1=O (stereo not drawn),Potency,[1],inactive
same,Potency,[2],inactive
same,Potency,[3],inactive
same,Potency,[4],inactive
same,Potency,[5],inactive
same,Potency,[6],inactive
same,Potency,[8],inactive
same,Potency,[9],inactive
same,Potency,[10],inactive
Cc1cc(O)c2c(O)c3c(O)cccc3cc2c1,Potency,[1],inactive
same,Potency,[2],inactive
same,Potency,[3],inactive
same,Potency,[4],inactive
same,Potency,[5],inactive
same,Potency,[6],inactive
same,Potency,[8],inactive
same,Potency,[9],inactive
same,Potency,[10],inactive
Cc1oncc1C(=O)Nc1ccc(C(F)(F)F)cc1,Potency,[1],inactive
same,Potency,[2],inactive
same,Potency,[3],inactive
same,Potency,[4],inactive
same,Potency,[5],inactive
same,Potency,[7],inactive
same,Potency,[8],inactive
same,Potency,[9],inactive
same,Potency,[10],inactive
CC(=O)N(c1onc(C)c1C)S(=O)(=O)c1ccc(N)cc1,Potency,[1],inactive
same,Potency,[2],inactive
same,Potency,[3],inactive
same,Potency,[4],inactive
same,Potency,[5],inactive
same,Potency,[7],inactive
same,Potency,[8],inactive
same,Potency,[9],inactive
same,Potency,[10],inactive
Brc1cc(-c2ccc(Br)c(Br)c2Br)cc(Br)c1Br,Potency,[1],inactive
same,Potency,[2],inactive
same,Potency,[3],inactive
same,Potency,[4],inactive
same,Potency,[5],inactive
same,Potency,[7],inactive
same,Potency,[8],inactive
same,Potency,[9],inactive
same,Potency,[10],inactive

# Reference: PubChem BioAssay (Tox21)
